# From PubChem BioAssay
# Eya2 phos inh = blocks the phosphatase activity of human Eya2. Potency, µM (series often up to 76.9 µM), for the others: at the top dose activity, negative = inhibition, hits mostly inhibitors. actives 0.006% (n = 330,000). AID 488837. recombinant Eya2, OMFP fluorescence dephosphorylation (OMFP is methylfluorescein phosphate); also: potency is read from the fitted curve at half-maximal effect
#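 Eya2 (0.2 uM) preincubated 10 min at ambient with compound, then OMFP substrate added at 50 uM; 10 min reaction in 50 mM HEPES pH 7.5, 50 mM NaCl, 5 uM MgCl2, 0.05% BSA, 1 mM DTT. Fluorescence read at Ex 485/Em 525 nm.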
# Six1-Eya2 blk = inhibitors of human Six1/Eya2 interaction; actives 0.56% (n = 360,000); Q15475+O00167; AlphaScreen GST-Six1/His-Eya2 binding, biochemical; active compounds read low; activity change, % (no concentration beside the values); in the data active = activity change below about -65%; inconclusive = mostly about -30% to -63%
# Target sequence (O00167 whole entry, looked up): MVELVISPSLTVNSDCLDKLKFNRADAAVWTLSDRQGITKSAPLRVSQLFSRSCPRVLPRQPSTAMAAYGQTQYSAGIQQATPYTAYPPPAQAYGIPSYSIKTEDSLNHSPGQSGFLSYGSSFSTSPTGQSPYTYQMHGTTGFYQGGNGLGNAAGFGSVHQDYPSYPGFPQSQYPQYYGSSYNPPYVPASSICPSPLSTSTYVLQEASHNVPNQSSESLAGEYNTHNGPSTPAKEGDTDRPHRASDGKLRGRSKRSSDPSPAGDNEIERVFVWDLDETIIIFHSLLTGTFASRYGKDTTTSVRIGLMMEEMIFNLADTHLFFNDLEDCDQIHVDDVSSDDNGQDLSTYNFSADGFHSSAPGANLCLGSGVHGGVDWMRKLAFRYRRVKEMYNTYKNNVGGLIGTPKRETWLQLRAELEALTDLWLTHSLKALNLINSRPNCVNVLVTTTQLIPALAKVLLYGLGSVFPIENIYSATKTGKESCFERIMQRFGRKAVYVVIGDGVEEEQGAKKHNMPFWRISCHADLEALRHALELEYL
# Target sequence (Q15475 whole entry, looked up): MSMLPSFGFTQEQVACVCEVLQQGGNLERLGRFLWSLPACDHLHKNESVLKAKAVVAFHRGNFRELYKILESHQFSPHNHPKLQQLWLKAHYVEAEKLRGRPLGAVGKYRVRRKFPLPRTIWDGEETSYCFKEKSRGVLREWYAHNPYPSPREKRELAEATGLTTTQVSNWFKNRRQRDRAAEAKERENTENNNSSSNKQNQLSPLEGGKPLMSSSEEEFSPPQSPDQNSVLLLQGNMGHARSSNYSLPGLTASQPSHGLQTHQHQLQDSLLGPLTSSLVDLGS
#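 Compounds are tested against tagged Six1 and Eya2 proteins bridged by glutathione donor and nickel acceptor beads; after a one-hour incubation at 37 °C without light, AlphaScreen emission is recorded.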
# USP2a inh = USP2a (human) protease inhibition. USP2 core, Ub-CHOP2 coupled fluorogenic reporter, 485/531. Potency, µM (highest dose often 38.3 µM), inactives show top-dose activity change, negative = inhibition, usual class: inhibitors. actives 0.01% (n = 330,000);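 also: potency is read from the fitted curve at half-maximal effect; plate controls were DMSO wells for no effect and full inhibition by NEM control for full effect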
#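 Deubiquitinase activity read as fluorescence (485/531 nm) after Ub-CHOP2 cleavage activates the enterokinase reporter on its substrate; USP2 core 10nM, Ub-CHOP2 and substrate 25nM each, 30min compound preincubation then 60min RT; data normalized to NEM, curves fitted.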
# PI4K2A inh = PI4K2A (human) kinase inhibition | actives 0.13% (n = 420,000) | activity change, negative = inhibition, % at 76.9 µM | purified PI4K2A, ADP-Glo luminescence, 1 h; active compounds read low | Q9BTU6; in the data active = activity change below about -50%; inconclusive = mostly about -30% to -49%;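 also: -100% = wells without enzyme as full effect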
#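 Compounds are screened against recombinant PI4K2A using PI as substrate and ATP, the latter dispensed at 300 microM. Reactions run one hour at ambient temperature before ADP-Glo detection; full inhibition defined by wells lacking enzyme.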
# RGS4 inhibitor = human RGS4 inhibition; Transcreener GDP fluorescence polarization, RGS4-accelerated GTP hydrolysis; P49798; Potency, µM (highest dose often 114 µM), for the others: at the top dose activity change, negative = inhibition, actives largely listed as inhibitors; actives 0.039% (n = 390,000); also: potency is read from the fitted curve at half-maximal effect; nearly all actives have a fitted effect of over 75% in size
#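 MLSMR compounds (23 nl, pin-transferred) preincubated 10 min at room temperature with a 500nM (2x) first reagent, then RGS4 at 900nM (2x) plus Transcreener GDP mix added; fluorescence polarization (620/688 nm) read before and after 90 min at 30 °C.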
# CtBP-E1A inh = blocks the CtBP interaction with E1A. actives 0.49% (n = 340,000). activity change, % (no concentration beside the values). AlphaScreen GST-E1A/His-CtBP binding, 1536-well; active compounds read low. AID 651724; in the data active = activity change below about -65%; inconclusive = mostly about -30% to -63%
#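 In 5 uL wells, 23 nL compound meets equimolar GST-E1A and His-CtBP (5X stock 125 nM each) for 2 h, 37 °C. Beads (5X, 50 ug/mL) then 1 h, 37 °C, dark.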
# Starred values were filed as active, the others as inactive; ? = inconclusive; nt = no result given; [ ] = another dose, or the depositor's remark. A selection: hits, their analogues and other compounds. The true share with any hit is near 0.72%. Unless noted, calls follow the shape of the dose curve; as a rule, active = well fitted curve in the direction sought with a large enough effect; inconclusive = small, poorly fitted or top-dose-only effect, or another doubt; inactive = no such curve, though single readings can be large; an effect the other way counts as inactive or inconclusive. Unless noted, % is scaled to controls: 0 for no effect and ±100 for the full control effect.
SMILES,Eya2 phos inh,Six1-Eya2 blk,USP2a inh,PI4K2A inh,RGS4 inhibitor,CtBP-E1A inh
COCCNC(=O)/C(C#N)=C/c1c(N2CCN(C)CC2)nc2c(C)cccn2c1=O,-15%,-2,2%,5,5%,-76*
O=C(N/N=C/c1cccc([N+](=O)[O-])c1)c1cccs1,0%,-10,-1%,1,-30%,2
Cc1ccc(NC(=O)CSc2nc(=O)n(Cc3ccccn3)c3c2CCC3)cc1F,nt,nt,nt,2,0%,nt
O=C(O)c1cc2c(cn1)[nH]c1ccccc12,?,-79*,0%,-27,1%,-93*
Cc1ccc(/C=N/Nc2ccc3ccccc3n2)o1,11%,-12,7%,-8,-2%,-2
O=C(N/N=C/c1cccs1)c1ccc2ccccc2c1,-6%,-6,1%,-3,-19%,5
COc1cc(-c2nnn(CC(=O)NC3CCS(=O)(=O)C3)n2)ccc1OCc1ccccc1 (stereo unspecified),-12%,-14,-2%,-60*,-29%,-6
CCOCCCn1c(SCC(=O)NCc2ccccc2)nc2c(sc3ccccc32)c1=O,nt,nt,nt,-4,-15%,nt
COc1ccc(NC(=O)CSc2nnc(-c3n[nH]c4c3CCC4)n2N)cc1,nt,nt,nt,0,nt,nt
CCCC(=O)NC(c1ccc(C(C)C)cc1)c1ccc2cccnc2c1O (stereo unspecified),4%,?,-2%,3,14%[56.9 µM],-65*
O=C(NC1CCCCC1)C(C1CC1)n1c(=O)c(-c2ccccc2)nc2ccccc21 (stereo unspecified),nt,3,nt,2,nt,2
CCCCN(C)C(=O)c1cc2cc3ccc(OC)cc3nc2s1,5%,-1,0%,-55*,-9%[56.9 µM],0
Clc1cccc(CNCCCSc2nnnn2-c2ccccc2)c1,nt,nt,nt,-2,13%,nt
CC1=NN(c2ccc(C(F)(F)F)cn2)C(=O)C1,9%,-68*,2%,-7,21%,?
N/C(=N\OC(=O)c1ccc(Cl)cc1)c1ccccn1,1%,0,-1%,-70*,22%,3
Cc1ccc(O)c2ncccc12,nt,nt,nt,-3,nt,nt
Nc1nc2c(ncn2-c2ccccc2)c(=O)[nH]1,nt,?,nt,-7,-16%,-73*
CSC1=NSC2=NC(=O)/C(=C/c3coc4ccc(O)cc4c3=O)C(=N)N12,?,-67*,?,-4,?,-6
NNC(=O)c1oc2nc(-c3ccco3)cc(-c3ccco3)c2c1N,7%,?,2%,-57*,-40%,0
O=[N+]([O-])c1cnccc1Nc1ccc(F)cc1,-20%,-3,0%,7,-20%[11.4 µM],2
CC(/C=C/c1ccccc1)=N/NC(=O)c1cnccn1,0%,-86*,0%,0,-1%,-5
Cc1onc(-c2c(Cl)cccc2Cl)c1C(=O)Cl,nt,nt,nt,-5,nt,nt
OC1(c2ccccc2)CCNCC1,nt,nt,nt,2,nt,nt
CCCC(=O)NC(c1ccccc1Cl)c1ccc2cccnc2c1O (stereo unspecified),6%,-85*,-2%,-1,4%,?
O=C(N/N=C/c1ccc(O)c([N+](=O)[O-])c1)c1ccncc1,-4%,-11,0%,2,11%,8
COCCN1CSC(=S)N(Cc2ccco2)C1,2%,-1,3%,-5,?,-5
COc1ccc(OC)c(S(=O)(=O)NC(=O)C2(C)CCN2C(=O)C2(c3ccc(Cl)cc3)CC2)c1 (stereo unspecified),nt,1,nt,0,nt,9
COC(=O)c1ccc(NC(=O)C(=O)c2cccn2C)cc1,?,-1,6%,-82*,-19%,nt
O=C(COc1ccc(F)cc1)Nc1nc(-c2ccccn2)cs1,-8%,-84*,-1%,-4,-28%,?
CC1C=CC=CC=CC=CC=CC=CC=CC(OC2OC(C)C(O)C(N)C2O)CC2OC(O)(CC(O)CC(O)C(O)CCC(O)CC(O)CC(=O)OC(C)C(C)C1O)CC(O)C2C(=O)O (stereo unspecified),nt,-75*,nt,?,?,0
